# Data as given in PubChem BioAssay AID651820 (National Center for Advancing Translational Sciences (NCATS), 2012).
# Among all 340,000 compounds or so, about 12,000 (3.5%) were called active. A call without a number means that no potency is given here. About 18% were inconclusive and are not listed. The full list was thinned out, with actives kept by preference. A number with no mark means an inactive call. The call rests on the fitted dose curve; in most records, active means well fitted inhibition curve with a large enough effect; inconclusive means small, poorly fitted or top-dose-only effect, or another doubt; inactive means no such curve, though single readings can be large or run the other way.
# Test: qHTS Assay for Inhibitors of Hepatitis C Virus (HCV)
# Details: Huh7.5.1 HCVcc-Cre infection, luciferase reporter, 44 h; series mostly up to 41.8 µM
# From the text: Hepatitis C virus (HCV) infects about 200 million people in the world. Many infected people progress to chronic liver disease including cirrhosis with a risk of developing liver cancer. To date, there is no effective vaccine for hepatitis C. Current therapy based on interferon is only effective in about half of the patients and is associated with significant adverse effects. The fraction of people with HCV who can complete a successful treatment is estimated to be no more than 10 percent. Recent development of direct-acting antivirals against HCV, such as protease and polymerase inhibitors, is promising but still requires combination with peginterferon and ribavirin for maximal efficacy. In addition, these agents are associated with high rate of resistance and many have significant side effects. Due to the lack of a culture system for infectious HCV, the search for new HCV drugs has been greatly hampered. […] High-throughput screening (HTS) with an infectious HCV system would cover the complete spectrum of potentially druggable targets in all stages of HCV lifecycle, and would have more biological relevance than other cell-based assays. Moreover, targeting several key processes in the viral life cycle may not only increase antiviral efficacy; more importantly, it may also reduce the capacity of the virus to develop resistance to the compound. The goal of this project is to identify novel HCV inhibitors as new therapies for hepatitis C, using a highly sensitive and specific assay platform which is based on a HCV infectious cell culture system established in the laboratory and adapted for high-throughput HCV drug screen. NIH Chemical Genomics Center [NCGC] NIH Molecular Libraries Probe Centers Network [MLPCN] MLPCN Grant: MH095511 Assay Submitter (PI): Jake Liang, NIDDK
# The assay will start with plating 1,000 cells/well in 3 µL volume and culture for 4 h. Then 23 nL of compounds from the library collection will be added to each well, followed by adding 2.5 µL of HCVcc-Cre virus (~ 0.5 moi) and further cultured for 44 h before the luciferase assay. A volume of 4.5 µL luciferase substrates will be added to each well and the plates will be incubated at room temperature for 15 min. and then read for 15 sec. for the luciferase activity
Compound,Potency,"activity change, negative = inhibition"
C[C@@H]1CN([C@@H](C)CO)C(=O)c2cccc(NS(=O)(=O)c3ccc(F)cc3)c2O[C@H]1CN(C)C(=O)NC1CCCCC1,inactive,–
CCOc1ccc(S(=O)(=O)N2CCN(C(=S)NCC3CCCO3)CC2)cc1 (configuration not stated),–,-4.09% [at 8.37 µM]
O=C(Nc1ccc(F)c([N+](=O)[O-])c1)C1CCCO1 (configuration not stated),inactive,–
CN1C(c2ccc(F)cc2)=CS/C1=C(/C#N)c1nnc2n1-c1ccccc1SC2,inactive,–
O=C(/C=C/c1ccccc1[N+](=O)[O-])NCC1CCCO1 (configuration not stated),inactive,–
CC1(C)C/C(=N/Nc2ccc([N+](=O)[O-])cc2[N+](=O)[O-])C(C)(C)O1,inactive,–
NC(=O)NC(=O)C(OC(=O)CCNS(=O)(=O)c1ccccc1)c1ccccc1 (configuration not stated),inactive,–
Cn1c2c(c(=O)n(C)c1=O)CN(Cc1ccco1)CN2,inactive,–
COc1cc2ccccc2cc1C(=O)N1CCOCC1,inactive,–
COc1ccccc1NC(=O)CSc1nnc(Cn2nnc(-c3ccccc3)n2)n1-c1ccccc1,31.6 µM (active),–
O=C(Nc1ccc(N2CCOCC2)cc1)c1ccc(-c2ccccc2[N+](=O)[O-])o1,11.2 µM (active),–
COc1cc2c(cc1OC)C(c1ccncc1)CC(=O)N2 (configuration not stated),inactive,–
COc1ccc(/C=N/Nc2ncnc3sc4c(c23)CCCC4)cc1O,11.2 µM (active),–
O=C(CN1C(=O)c2ccc([N+](=O)[O-])cc2C1=O)Nc1nnc(C2CC2)s1,inactive,–
O=C(Nc1ccc2nc3n(c(=O)c2c1)CCCCC3)c1ccccc1Cl,inactive,–
Nc1ccc(Nc2ccccc2)cc1,inactive,–
COc1ccc(CNC(=O)COC(=O)C2=Cc3ccccc3OC2)cc1,inactive,–
CC(=O)Nc1ccc(S(=O)(=O)N2CCN(S(=O)(=O)c3cccs3)CC2)cc1,inactive,–
O=C(Nc1ccccc1-c1ccccc1)c1cccs1,inactive,–
N#Cc1ccc(C(=O)Nc2nc(-c3cccs3)c(C(=O)C(F)(F)F)s2)cc1,11.2 µM (active),–
COc1ccccc1/C=C/C(=O)NC(=S)N1CCOCC1,inactive,–
CCOc1cc(N2CCOCC2)c(OCC)cc1NC(=O)C1=NN(c2cccc(C)c2)C(=O)CC1,inactive,–

Compound,Potency,"activity change, negative = inhibition"
CC(C)(C)OC(=O)C1=C(CO)CS[C@@H]2[C@H](NC(=O)Cc3ccccc3)C(=O)N12,inactive,–
CC(CNC(=O)Cn1cnc2c(OCc3ccccc3)ncnc21)c1ccccc1 (configuration not stated),inactive,–
CCNS(=O)(=O)c1ccc(CCC(=O)N2CCN(c3ccc(OC)cc3)CC2)cc1,inactive,–
CNCC[C@H](Oc1ccc(C(F)(F)F)cc1)c1ccccc1,3.98 µM (active),–
CC(Sc1ccccc1F)C(=O)Nc1cccc(S(=O)(=O)N2CCOCC2)c1 (configuration not stated),inactive,–
O=C(COC(=O)c1ccc(F)c(S(=O)(=O)N2CCOCC2)c1)NCc1ccc2c(c1)OCO2,inactive,–
COc1ccc(C(CNC(=O)c2ccc(NS(=O)(=O)c3ccc(F)c(C)c3)cc2)N(C)C)cc1 (configuration not stated),inactive,–
Clc1cccc(Cl)c1OCCOCCNCc1ccccc1,inactive,–
COc1cc(C(c2c(NC(=O)c3ccco3)sc(C)c2C)N2CCOCC2)cc(OC)c1OC (configuration not stated),inactive,–
CCOc1ccc(S(=O)(=O)N2CCC(C(=O)NCC(=O)Nc3cccc(Cl)c3C)CC2)cc1,inactive,–
CCC(C)(C)n1nnnc1C(c1ccccc1OC)N1CCSCC1 (configuration not stated),inactive,–
COc1ccc(CCNc2ncnc3c2nnn3Cc2ccccc2)cc1,inactive,–
COc1cccc2oc(CCc3ccccc3)cc(=O)c12,inactive,–
CCOc1ccccc1OCC(=O)Nc1ccccc1C(=O)NC1CC1,inactive,–
O=C(OCC(=O)N1CCCCCC1)c1ccc(Cl)nc1,inactive,–
COc1ccc(-c2nc3c(s2)CCc2onc(-c4ccc(Br)cc4)c2-3)cc1,inactive,–
Cn1c(=O)cc(SCC(=O)N2CCN(C(=O)c3ccco3)CC2)c2ccccc21,inactive,–
CN(C(=O)COC(=O)Cc1ccccc1[N+](=O)[O-])C1CCS(=O)(=O)C1 (configuration not stated),inactive,–
CCN1CCC(O)(/C=C/c2ccc(C)cc2)C(C(=O)/C=C/c2ccc(C)cc2)C1 (configuration not stated),14.1 µM (active),–
Cc1ccc(C(=O)Nc2nnc(-c3cccs3)s2)cc1C,inactive,–
Cn1nnnc1SCC(=O)Nc1sccc1C(N)=O,inactive,–
CCN(C(=O)CSc1ncnc2sccc12)c1c(N)n(Cc2ccccc2)c(=O)[nH]c1=O,inactive,–

Compound,Potency,"activity change, negative = inhibition"
COc1ccccc1N1CCN(C(=O)Cn2nnc(-c3cccs3)n2)CC1,inactive,–
CCCNC(=O)c1ccc(Cl)c(Cl)c1,inactive,–
CC(C)c1cc(C(N)=O)c(NC(=O)c2cccc(COc3ccc(Br)cc3)c2)s1,10 µM (active),–
COc1ccccc1CN(C)C(=O)c1cc2ccccc2o1,inactive,–
CN(C)CCNC(=O)Cc1ccc([N+](=O)[O-])cc1,inactive,–
CCOC(=O)C1CCCN(C(=O)c2ccc(C)c(S(=O)(=O)N3CCCCC3)c2)C1 (configuration not stated),inactive,–
Cc1ccc(S(=O)(=O)N2[C@@H](c3cccc(Cl)c3)C(C(=O)O)=CC[C@H]2c2ccc(Cl)c(Cl)c2)cc1,inactive,–
Cc1ccc(Oc2cnn(-c3ccccc3)c(=O)c2Br)cc1,inactive,–
CN(C)S(=O)(=O)c1cccc(NC(=O)COC(=O)c2cc(=O)[nH]c(=O)[nH]2)c1,inactive,–
Cc1ccc(S(=O)(=O)n2oc(=O)c(C3CCCCC3)c2N)cc1,inactive,–
COc1cc(/C=C/CNC[C@H]2O[C@@H](n3cnc(C(N)=O)n3)[C@H](O)[C@@H]2O)ccc1O,inactive,–
COc1ccc(Cl)cc1C=CC=NNC(=O)c1ccncc1,inactive,–
CCOC(=O)c1[nH]c2c(c1-c1ccccc1)C(=O)CC(c1ccc(Cl)cc1)C2 (configuration not stated),inactive,–
COc1cccc(NC(=O)C2CCCN2C(=O)OCc2ccccc2)c1 (configuration not stated),inactive,–
Cc1cccc(-n2ncc3c(=O)[nH]c(SCC(=O)Nc4cc(C)on4)nc32)c1,inactive,–
OC(CNCC1CCCO1)Cn1c2ccc(Br)cc2c2cc(Br)ccc21 (configuration not stated),35.5 µM (active),–
CC(=O)N1c2ccc(S(=O)(=O)N3CCCC(C(=O)Nc4ccc(C)cc4C)C3)cc2CC1C (configuration not stated),inactive,–
Cc1cc(C)n(-c2nc(C(F)(F)F)nc3ccccc23)n1,inactive,–
Cc1cc(-c2cccs2)nc(-n2cccc2)n1,5.01 µM (active),–
CCOC(=O)c1c(NC(=S)Nc2ccccc2C)sc2c1CCC2,inactive,–
O=C(NCC(=O)N1CCCCCCC1)c1ccccc1Cl,inactive,–
CCC(C)N(C(=O)CSc1nnnn1-c1ccccc1OC)C1CCS(=O)(=O)C1 (configuration not stated),inactive,–

Compound,Potency,"activity change, negative = inhibition"
COC(C[C@@H]1O[C@@H]1C(=O)[C@H](C)OCc1ccccc1)OC,inactive,–
Cc1cccc2nc(CSc3nc4[nH]ncc4c(=O)n3-c3cccc(Cl)c3)cc(=O)n12,–,-0.622% [at 0.335 µM]
Cn1cccc1C(=O)OCC(=O)c1ccc(Br)s1,inactive,–
CCOC(=O)C[C@H]1c2ccc(C(F)(F)F)cc2S(=O)(=O)N1c1ccccc1,inactive,–
O=C1c2ccccc2C2=Nc3ccccc3SC(c3ccccc3F)C12 (configuration not stated),5.01 µM (active),–
O=C(CSc1nnc(N2CCOCC2)n1-c1cccc(F)c1)N1CCN(c2ccccn2)CC1,inactive,–
Cc1ccc(S(=O)(=O)N2[C@@H](c3ccc(Br)cc3)C(C(=O)O)=C[C@H]2CC2CCCC2)cc1,inactive,–
COc1ccc(CCC(=O)Nc2ccc(Cl)c(S(=O)(=O)N3CCOCC3)c2)cc1OC,11.2 µM (active),–
CN(C)CCOC1c2ccccc2-c2ccccc21,inactive,–
CSc1nc(C)cc(SC(C(C)=O)C(=O)Nc2ccccc2)n1 (configuration not stated),inactive,–
Cc1ccc2c(c1)C1CN(C)CCC1N2C(=O)c1ccccc1NS(=O)(=O)c1ccc(F)cc1C (configuration not stated),inactive,–
Cc1cc(NC(=O)CSC2=NS(=O)(=O)c3cc(Cl)ccc3N2)no1,inactive,–
COc1ccccc1N1CCN(c2nc(C)cc(=O)[nH]2)CC1,inactive,–
Cc1cccc(NC(=O)c2ccc3c(=O)n(CC4CCCO4)c(=S)[nH]c3c2)c1 (configuration not stated),11.2 µM (active),–
O=C(Nc1cccc2c1CCCC2)c1ccc(F)cc1,inactive,–
COCC(=O)N(C)[C@H]1C[C@H]2c3cc(Oc4ccccc4C)ccc3CCN2C(=O)[C@H]1[C@H](C)O,inactive,–
c1csc(-c2cn3c(n2)SCC3)c1,inactive,–
Cc1cc([N+](=O)[O-])ccc1NS(=O)(=O)c1ccccc1,inactive,–
COCCNc1nnc(SCC(=O)NNC(=O)c2ccco2)s1,inactive,–
CCN(CC)S(=O)(=O)c1cc(C(=O)Nc2cc(S(=O)(=O)N3CCOCC3)ccc2N2CCCC2)ccc1F,inactive,–
CN(CC(=O)Nc1cccc(F)c1)C(=O)CC1CCCC1,inactive,–
CCOC(=O)c1csc(NC(=O)c2ccc(S(=O)(=O)N3CCCC3)cc2)n1,inactive,–

Compound,Potency,"activity change, negative = inhibition"
Cc1cccc(NC(=O)Nc2cccc(Oc3c(F)c(F)c(F)c(F)c3F)c2)c1,11.2 µM (active),–
Cc1ccc(-c2nc(CSCC(=O)NC3CCN(Cc4ccccc4)CC3)c(C)o2)cc1,12.6 µM (active),–
CN1CCC(N(C)S(=O)(=O)c2ccc(NC(=O)c3cccc(C#N)c3)cc2)CC1,inactive,–
CCOC(=O)c1ccccc1NC(=O)COC(=O)C(Cc1c[nH]c2ccccc12)NC(C)=O (configuration not stated),inactive,–
O=C(O)c1ccc([N+](=O)[O-])cc1Sc1ccsc1,inactive,–
Brc1ccccc1CN1CCC(Cc2ccccc2)CC1,inactive,–
CCC(C)N(C(=O)CSc1ncnc2c1cnn2-c1ccccc1)C1CCS(=O)(=O)C1 (configuration not stated),14.1 µM (active),–
COc1ccccc1N1CCN(C(=O)c2ccc(S(=O)(=O)N3CCCCC3)cc2)CC1,inactive,–
CSc1nnc(NC(=O)c2nc(S(=O)(=O)Cc3ccc(C)cc3)ncc2Cl)s1,12.6 µM (active),–
CCN(C(=O)CN1C(=O)/C(=C/c2ccc(F)cc2)SC1=S)C1CCS(=O)(=O)C1 (configuration not stated),inactive,–
N#C/C(=C\c1ccc(-c2cccc([N+](=O)[O-])c2)o1)C(=O)NCCN1CCOCC1,14.1 µM (active),–
CC(=O)c1ccc(S(=O)(=O)Nc2ccc(-c3ccc4nncn4n3)cc2)cc1,inactive,–
Cc1cccc(N2O[C@H]3C=CC2CCCC3)n1,25.1 µM (active),–
COc1ccc2nc(NC(=O)c3ccc(Br)s3)sc2c1,inactive,–
O=C(/C=C/c1ccccc1)c1ccoc1,inactive,–
Cc1cc(C)c[n+](-c2nc3ccccc3nc2[N-]S(=O)(=O)c2cccs2)c1,inactive,–
CSc1ncc(Sc2ccccc2)c(C(=O)O)n1,inactive,–
O=C(Nc1ccccc1-c1nnn(CC(=O)N2CCN(c3ccccc3)CC2)n1)c1cccs1,12.6 µM (active),–
COc1ccc(S(=O)(=O)N2CCCCC2)cc1NC(=O)c1cc([N+](=O)[O-])ccc1N1CCOCC1,7.94 µM (active),–
